Source: PubChem BioAssay (Tox21)
Activity calls are given as the source filed them. Calls follow the shape of the dose curve; as a rule, active = well fitted curve in the direction sought with a large enough effect in the repeat runs; inconclusive = weak or mixed curves; inactive = flat fitted curve, though single readings scatter.

Experiment: qHTS assay to test for compound auto fluorescence at 535 nm (green) in HepG2 cell free culture (AID 720686)
Settings: Cell-free medium, green autofluorescence 485/535 nm; series mostly up to 91.3 µM; fluorescence, % of fluorescein control: at the top concentration
From the text: U.S. Tox21 Program National Center for Advancing Translational Sciences [NCATS] NIH Chemical Genomics Center [NCGC] U.S. Environmental Protection Agency [EPA] National Institutes of Environmental Health Sciences [NIEHS] National Toxicology Program [NTP] U.S. Food and Drug Administration [FDA] Tox21 Assay Overview: Compound auto fluorescence often interferes with screening of the compound library against various biological targets and signaling pathways. Some of these compounds may have fluorophoric properties. Such properties may interfere with the assay outputs resulting in false positives and/or negatives. To decrease such complications and ensure the compound activities are relevant in terms of biological response, the Tox21 10K compound library was screened for auto fluorescence. From the fluorophores used as reporter signals in our screening assays, the auto fluorescence equivalencies of compounds against three fluorophores have been evaluated: Triamterene, Fluorescein and Rose Bengal sodium for blue, green and red fluorescence, respectively. The fluorescence intensities were measured using Excitation/Emission wavelengths at 405/460nm, 485/535nm and 540/590nm for blue, green and red labels, respectively. This assay includes the green fluorescence data.
Tox21 Assay Protocol Summary: 5 uL of culture medium (MEM containing 10% FBS) per well was dispensed into black wall/clear bottom 1536-well plates using a Multidrop Combi Dispenser (ThermoFisher Scientific, Waltham, MA). After 23 nL compound or DMSO vehicle was transferred into assay plate by a pintool work station (Kalypsys, San Diego, CA), fluorescence intensities in the assay plates were measured by an Envision (PerkinElmer, Shelton, CT) plate reader using three labels for measuring blue, green and red fluorescence at […] 460, 535 and 590nm respectively.
% is scaled to controls: 0 for no effect and ±100 for the full control effect.

SMILES | fluorescence, % of fluorescein control | Potency
Clc1ccccc1CN1CCc2sccc2C1 | -0.0729% [at 46 µM] (inactive) | –
COc1cc(C=C2CCC/C(=C\c3ccc(O)c(OC)c3)C2=O)ccc1O | 0.813% [at 46 µM] (inactive) | –
C=C[C@](C)(O)CC[C@@H]1[C@@]2(C)CCCC(C)(C)[C@@H]2CC[C@@]1(C)O | -0.0543% (inactive) | –
Clc1ccc(C(Cn2ccnc2)OCc2c(Cl)cccc2Cl)c(Cl)c1 (stereo not given) | 0.0431% [at 18.6 µM] (inactive) | –
Clc1ccc(C(c2ccccc2Cl)C(Cl)Cl)cc1 (stereo not given) | – | inactive
CCN(CC)CCOc1ccc(C(O)(Cc2ccc(Cl)cc2)c2ccc(C)cc2)cc1 (stereo not given) | 0.0885% [at 46 µM] (inactive) | –
C=CC(=O)OCCOCC(CC)(COCCOC(=O)C=C)COCCOC(=O)C=C | 0.0212% [at 95.7 µM] (inactive) | –
COC(=O)CC(C)CCC=C(C)C (stereo not given) | -0.0047% (inactive) | –
Clc1ccc(C(Cn2ccnc2)OCc2ccsc2Cl)c(Cl)c1 (stereo not given) | 0.151% [at 46 µM] (inactive) | –
CCCCCCCC/C=C/CCCOC(C)=O | 0.0036% (inactive) | –
Cn1cnc2ncnc(N)c21 | -0.0111% [at 46 µM] (inactive) | –
Cc1ccc(N)cc1O | 0.837% (inactive) | –
CSc1ccc2c(c1)N(CCC1CCCCN1C)c1ccccc1S2 (stereo not given) | – | inactive
CCCCCCCC/C=C\CCCCCCCC(=O)N(C)CC(=O)O | -0.203% (inactive) | –
CCCCCCCCCCCCCCCC | -0.0127% (inactive) | –
CCCCCCCCCCOCC(O)CN (stereo not given) | 0.109% [at 46 µM] (inactive) | –
O=C(Nc1ccc(Cl)c(Cl)c1)c1cc(Cl)cc(Cl)c1O | -0.0011% (inactive) | –
NC(=O)C(=O)N/N=C/c1ccc([N+](=O)[O-])o1 | 0.0176% [at 46 µM] (inactive) | –
C=CC(=O)OCC(O)COc1ccccc1 (stereo not given) | -0.0405% (inactive) | –
CCC(=O)OCCc1ccccc1 | 0.024% (inactive) | –

SMILES | fluorescence, % of fluorescein control | Potency
CC(=O)Oc1ccc(C2(c3ccc(OC(C)=O)cc3)C(=O)Nc3ccccc32)cc1 | – | inactive
O=C(c1ccccc1)c1cc(Cl)ccc1O | 0.0735% (inactive) | –
CCCOc1sc(C(=O)N2CCC(c3cc(CN)ccc3F)CC2)c(C)c1Br | -0.0066% (inactive) | –
CN1CCN(C2Cc3ccccc3Sc3ccc(Cl)cc32)CC1 (stereo not given) | -0.0012% [at 46 µM] (inactive) | –
O=C1NCCN1CCN1CCC(c2cn(-c3ccc(F)cc3)c3ccc(Cl)cc23)CC1 | – | inactive
O=C1NCN(c2ccccc2)C12CCN(CCCC(c1ccc(F)cc1)c1ccc(F)cc1)CC2 | -0.0004% [at 46 µM] (inactive) | –
COC(=O)[C@]1(C)CCC[C@@]2(C)[C@H]1CC=C1C=C(C(C)C)CC[C@@H]12 | -0.0311% (inactive) | –
CCCCCCCCCCCCN(CCO)CCO | -0.0065% (inactive) | –
Nc1ncnc2c1ncn2[C@@H]1O[C@H](COP(=O)(O)O)[C@@H](O)[C@H]1O | -0.0571% [at 46 µM] (inactive) | –
Cc1cccc(C)c1NC(=O)CN1CCN(CCCC(c2ccc(F)cc2)c2ccc(F)cc2)CC1 | 0.0052% [at 18.6 µM] (inactive) | –
O=C1C=CC(=O)N1c1ccccc1 | 0.138% (inactive) | –
CC1=C(/C=C/C(C)=C/C=C/C(C)=C\C=O)C(C)(C)CCC1 | 0.277% (inactive) | –
CN1[C@@H]2CC[C@@H]1CC(OC(=O)C(CO)c1ccccc1)C2 (stereo not given in full) | -0.0131% [at 46 µM] (inactive) | –
C=C(C)C(=O)OCCC[Si](Cl)(Cl)Cl | -0.0568% (inactive) | –
CCCCCCCCCCCCCC[n+]1ccccc1 | -0.159% (inactive) | –
Oc1c(Br)cc(Br)c2cccnc12 | 0.105% [at 46 µM] (inactive) | –
O=Nc1ccc(NO)cc1 | 0.0152% [at 95.7 µM] (inactive) | –
C[C@@]12C(=O)OC(=O)[C@]1(C)C1CCC2O1 | -0.0053% [at 18.6 µM] (inactive) | –
CCCN(CCc1cccs1)[C@H]1CCc2c(O)cccc2C1 | 0.0796% [at 46 µM] (inactive) | –
CCCCCCOc1ccc(O)cc1 | -0.19% (inactive) | –
